In PubChem BioAssay AID743279 (National Center for Advancing Translational Sciences (NCATS), 2014):
The campaign covered roughly 360,000 compounds. About 17,000 (4.7%) were called active. Roughly 5% stayed inconclusive and do not appear here. Rule as the data show it: active = activity change below about -50%; inconclusive = mostly about -30% to -49%; inactive = weaker than that. The list comes from a sample in which actives are over-represented; it also holds similar structures and randomly drawn compounds.

Assay: qHTS for Inhibitors of Inflammasome Signaling: IL-1-beta AlphaLISA Primary Screen
Conditions: THP-1 LPS/ATP IL-1B secretion, 16 h; at 57.5 µM, active compounds read low
Summary of the method: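 Secreted IL-1B measured by AlphaLISA bead assay after 16 h compound exposure of THP-1 cells; compounds (final up to 57.5 uM) added 1 h before LPS (250 ng/mL) and ATP (1.25 mM) stimulation; lower signal means less secretion.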
% is scaled to controls: 0 for no effect and ±100 for the full control effect.

Activity change, active:
CCc1cc(C(N)=O)c(NC(=O)c2ccc(OC)cc2)s1 -102%
O=C(/C=C/c1ccc(Cl)c([N+](=O)[O-])c1)c1ccc(O)cc1 -99.9%
CCc1ccc(C(CNc2nc(C(F)(F)F)nc3ccccc23)N(C)C)cc1 (stereo not drawn) -104%
CN1CCN(CCCNC(=O)c2ccc(/C=C3\Oc4ccccc4N(Cc4ccc(Cl)cc4)C3=O)cc2)CC1 -78%
CC(C)(C)c1cc(=O)n2c(nc3ccccc32)[nH]1 -74.5%
CCCc1[nH]nc2c1C(c1ccc(Br)s1)C(C#N)=C(N)O2 (stereo not drawn) -99.8%
CCCCCCNC(=O)O[C@H]1CN(C(=O)OC(C)C)N(C(=O)OC(C)C)[C@@H]2CN(S(=O)(=O)c3ccc(C)cc3)C[C@]12O -63.8%
Cc1cc(C(=O)COc2ccc(Br)cc2F)c(C)n1C1CC1 -54.4%
COc1ccccc1/C=N\Nc1cc(C)nc(-n2nc(C)cc2C)n1 -99%
COc1nc(N=C(N)N)nc2c(C)cccc12 -63.3%
O=C(Nc1cccnc1)c1cc(Cl)ccc1Cl -60.5%
CCOc1cccc(/C=C/c2ccc3ccccc3n2)c1OC(C)=O -92%
CC12CCC(=O)N1C(C(=O)NCCN1C(=O)S/C(=C\c3ccccc3F)C1=O)CS2 (stereo not drawn) -53.4%
O=C(c1cccs1)n1nc(NCc2ccccc2)nc1NCc1ccccc1 -57.7%
CCOC(=O)CSc1nccc(N(C)C)c1C#N -70.3%
Cc1ccc(Nc2cc(C)nc3c(C)ccc([N+](=O)[O-])c23)cc1 -61.1%
COc1ccc(C(=O)NCC(=O)N/N=C/c2ccc([N+](=O)[O-])o2)cc1OC -85.8%

Activity change, inactive:
COc1ccc(NC(=O)CC2SC(N3CCCCC3)=NC2=O)cc1OC (stereo not drawn) 3.71%
COc1ccc(-c2cc(NC=O)c3ncc(-c4cc(OC)c(OC)c(OC)c4)n3c2)c(OC)c1 39.1%
Cc1cc([N+](=O)[O-])ccc1NC1CCCC1 -6.41%
CCOC(=O)C(C(=O)c1ccccc1)C(c1ccccc1)c1nccc2ccccc12 (stereo not drawn) 11.3%
O=C(O)CC1=C(Nc2ccccc2)C(=O)N(c2ccccc2)C1c1ccc(Cl)cc1 (stereo not drawn) 0%
CCOC(=O)c1oc2ccccc2c1NC(=O)c1cccs1 -2.68%
NC(=O)c1ncn([C@@H]2O[C@H](CNCc3cnc(N4CCOCC4)s3)[C@@H](O)[C@H]2O)n1 17.3%
Cc1cccc(C)c1NC(=O)CNC(=O)c1c(C)nn(-c2ccccc2)c1C -13.7%
COCc1cccc(-c2csc(C(O)c3ccc(F)cc3)n2)c1 (stereo not drawn) -9.62%
Cc1ccc(Cc2nnc(SCC(=O)Nc3ccccc3C)[nH]c2=O)cc1 19.7%
CCN(CC)C(=O)N(CC)Cc1ccccc1 3.47%
COc1ccc(C(=O)N2CCCN(C)CC2)c(OC)c1 33.4%
COC(=O)c1ccc2nc(-c3ccc(OC)c(OC)c3)c(Cc3ccccc3)n2c1 -9.54%
O=C(NCc1cccnc1)c1cc(S(=O)(=O)N2CCOCC2)c(Cl)cc1Cl 16.2%
Cc1ccc(N2CCN(c3ccc([N+](=O)[O-])cn3)CC2)c(C)c1 -8.34%
Nc1ccc(C(=O)N2CCN(S(=O)(=O)c3ccc(Cl)cc3)CC2)cc1[N+](=O)[O-] -21.1%
CCOC(=O)c1cc(-c2sc(NC(=O)c3ccccc3)nc2C)n(-c2ccc(Br)cc2)n1 -4.38%
Cc1ccc(C2Nc3ccccc3C(=O)N2CCN2CCNC2=O)cc1 (stereo not drawn) 10.9%
COc1ccc(C(=O)OCC(=O)Nc2cc(C)on2)cc1F 10.7%
Cc1nc2ccccn2c(=O)c1NC(=O)c1ccc(Br)o1 9.2%
CCCCc1ccc(NC(=O)CN2C(=O)NC(Cc3ccccc3)C2=O)cc1 (stereo not drawn) -1.39%
Cc1ccc(NC(=O)Cn2c(C)csc2=O)cc1 -15.7%
COc1cc(C(=O)NNC(=O)CN2C(=O)NC3(CCCC3)C2=O)cc(OC)c1OC -7.47%
COc1ccc(CCNC(=O)COc2cc(C)cc3oc(=O)c(C)c(C)c23)cc1OC -1.44%
O=C1OC[C@@H]2CCCN2C(=O)[C@H](CC(=O)N(CCO)Cc2ccccc2)C/C=C\CC[C@@H]1Cc1ccc(F)cc1 -27.7%
O=C(NCCc1ccc(F)cc1)c1n[nH]c2ccccc12 29.4%
O=C(/C(=N\O)n1cncn1)c1ccc(Br)cc1Br -12.3%
Cc1onc(-c2ccccc2)c1-c1nnc(COC(=O)c2ccc(N(C)C)cc2)o1 21.8%
CN(C(=O)c1cccc(NC(=O)Cc2ccc(NC(=O)C3CCCN(C(=O)C4CC4)C3)cc2)c1)C1CC1 (stereo not drawn) 54.5%
Cc1ccc(C(=O)/C=C/Nc2ccc(S(=O)(=O)Nc3onc(C)c3C)cc2)cc1 31.6%
CC(C)NC(=O)C1(C)CCCCN1Cc1cccc(C(F)(F)F)c1 (stereo not drawn) 12.4%
CCCCCCN1CCN(C2CN(Cc3cn(Cc4ccc(F)cc4)nn3)S(=O)(=O)C2)CC1 (stereo not drawn) 18.3%
COc1cc(CN2CCNC(=O)C2CC(=O)NCCc2ncccc2C)cc(OC)c1 (stereo not drawn) 16.2%
Cc1cccc(C)c1NC(=O)CN1CCN(c2ccc(F)cc2)CC1 21.6%
COC(=O)c1ccc2nc(-c3ccccc3)c(Cc3ccc(OC)cc3C)n2c1 -3.04%
COC(=O)C1C(=O)NCC1c1ccc(OC)cc1 (stereo not drawn) 5.62%
Cc1cc(Br)ccc1NC(=O)c1cnc(N2CCN(c3ccccn3)CC2)c2ccccc12 1.57%
S=c1[nH]nc(-c2cccs2)n1/N=C/c1cccs1 2.13%
COC(=O)c1ccc(NCC(=O)c2ccccc2)cc1 -20.4%
O=C(Cc1ccc(Cl)cc1)NC1CCS(=O)(=O)C1 (stereo not drawn) -6.66%
N#C/C=C(/c1ccc(F)cc1)N1CCOCC1 11.5%
CCc1cc(C(=O)N(CC)CC(=O)Nc2c(F)cccc2F)sc1C -0.176%
CCNC(=O)CCc1nc(-c2ccc(C(C)(C)C)cc2)no1 -3.31%
CCOc1ccc(CCN2C(=O)c3cccnc3C2=O)cc1OCC -0.139%
CCNC(=O)C1(C)CCCN(Cc2noc(-c3ccccc3OC)n2)C1 (stereo not drawn) -5.34%
CCCCc1ccc(S(=O)(=O)NC(=O)C2(C)CCN2C(=O)c2ccccc2)cc1 (stereo not drawn) 48.7%
Cc1cc(NC(=O)c2cc3ccccc3o2)no1 45.3%
COc1ccccc1NC(=O)CSc1nc2sc3c(c2c(=O)n1-c1ccccc1)CCN(C)C3 -4.77%
CN(C)c1ccc(CNC(=O)CN2C(=O)COc3ccc(S(=O)(=O)N4CCCC4)cc32)cc1 12.9%
Cc1ccc(C(=O)CN2C(=O)NC3(CCc4ccccc43)C2=O)c(C)c1 (stereo not drawn) -6.4%
CCC(=O)Nc1ccc2c(c1)nc(CCN1CCN(c3ccccn3)CC1)n2C -3.98%
OCC1OC(n2cnc3c(N4CCCC4)ncnc32)C(O)C1O (stereo not drawn) 86.8%
O=C(C(Cl)Cl)N1CCN(c2ccccn2)CC1 1.16%
Cc1cc(OCCCC(=O)Nc2cc(S(=O)(=O)N3CCOCC3)ccc2N2CCOCC2)ccc1Cl -1.02%
CN(C(=O)c1cccc(NC(=O)Cc2ccc(NC(=O)C3CCCN(C(=O)C4CCCC4)C3)cc2)c1)C1CCC1 (stereo not drawn) -10.6%
CC(C)n1ncc2c(C(=O)N3CCN(Cc4cccs4)CC3)cc(C3CC3)nc21 -6.72%
COc1ccc2c(C)c(CCC(=O)NC3CC3)c(=O)oc2c1C -19.2%
Cc1ccc(S(=O)(=O)N(CC(=O)Nc2cccnc2)c2ccc(Br)cc2)cc1 -14.5%
Clc1cccc(Cc2c(-c3cccc(Cl)c3)nc3ccc(Cl)cn23)c1 64.9%
COc1ccc(CN(C)C(=O)Cc2ccsc2)c(OC)c1OC 40.4%
CCC(C)Sc1nc2c(c(=O)[nH]c(=O)n2C)n1CC(O)COc1cccc2ccccc12 (stereo not drawn) 23.6%
O=c1cc(N2CCCCC2)c(-c2ccccc2)nn1Cc1cccc(F)c1 -2.53%
Cc1ccccc1-c1cc(C(=O)NCC2CC2)n(CC2CC(c3cccnc3)=NO2)n1 (stereo not drawn) -18.9%
CN1C(=O)/C(=C/c2ccco2)SC1=Nc1cccc(C(=O)O)c1 18.8%
COc1cccc(-c2cnc3c(NC(C)=O)cc(-c4cc(F)ccc4OC)cn23)c1 -11.1%
CC(=O)Nc1cc(-c2ccccc2F)cn2c(-c3cccc(C(F)(F)F)c3)cnc12 -13.7%
CCOc1cccc(=O)c2c(C)n(CC3CCCO3)c(C)c12 (stereo not drawn) 13.1%
COc1cccc2oc(CCc3ccccc3)cc(=O)c12 -5.15%
CCOc1cc(/C=N/O)ccc1OCc1ccccc1F -8.72%
Cc1cccc(C)c1Cn1c(C)c(C(=O)NCc2cccc(Cl)c2)sc1=O -13.4%
O=C(CN1C(=O)NC2(CCCCC2)C1=O)NCCc1c[nH]c2ccccc12 0%
CCCCCCCNC(=O)C1(CC2CC(c3cccc(Br)c3)=NO2)CCN(C(=O)c2cc(OCC)c(OCC)c(OCC)c2)CC1 (stereo not drawn) -24.2%
COC(=O)Cc1ccc(OC2(C)CCN(Cc3ccc4c(c3)OCCO4)C2)cc1 (stereo not drawn) 12.5%
Cc1ccc(N(NC(=O)C(C)(C)O)C(=O)c2ccccc2)cc1C 38.2%
Cc1ccc(CN2CCN(Cc3cn(C)nc3-c3ccccc3)CC2CCO)o1 (stereo not drawn) 40.4%
O=C(Nc1cc(S(=O)(=O)N2CCCCC2)ccc1Cl)C1COc2ccccc2O1 (stereo not drawn) -6.17%
